For 13 compounds, Potency results are on record in PubChem BioAssay (NCATS).

Assay [1] can be described thus: qHTS of pediatric cancer cell lines to identify multiple opportunities for drug repurposing: Primary screen for BT-37 cells (AID 1347094). Further: potency means the concentration at half of the fitted maximal effect. The gist of the method: (§1)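 Following a 5-hour attachment period, cells at 500-1,000/well received compounds and were cultured for 48 hours. CellTiter-Glo was added and luminescence read to estimate viable, metabolically active cells.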
On the technique in general: In qHTS, concentration-response curves come from the screen itself.

A short description of assay [2]: qHTS of pediatric cancer cell lines to identify multiple opportunities for drug repurposing: Primary screen for NB-EBc1 cells (AID 1347095). Further: potency means the concentration at half of the fitted maximal effect. The essentials: as §1
Assay [3] can be described thus: qHTS of pediatric cancer cell lines to identify multiple opportunities for drug repurposing: Primary screen for Saos-2 cells (AID 1347097). Further: potency means the concentration at half of the fitted maximal effect; nearly all actives have a fitted effect of over 40% in size. The gist of the method: as §1
A short description of assay [4]: qHTS of pediatric cancer cell lines to identify multiple opportunities for drug repurposing: Primary screen for NB1643 cells (AID 1347099). Further: potency means the concentration at half of the fitted maximal effect; nearly all actives have a fitted effect of over 50% in size. The essentials:
as §1

Assay [5] in a line: qHTS of pediatric cancer cell lines to identify multiple opportunities for drug repurposing: Primary screen for LAN-5 cells (AID 1347100). Further: potency means the concentration at half of the fitted maximal effect. The essentials:
(§2)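 Cells (500-1,000/well) in growth media were settled 5 h at 37 degrees C, then given compounds for 48 h. Viability was read as CellTiter-Glo luminescence. Primary runs used MIPE at 11 points (0.78 nM-46 µM) and NPC at 8 points (0.59 nM-46 µM); follow-ups used 11 points.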

Assay [6] can be described thus: qHTS of pediatric cancer cell lines to identify multiple opportunities for drug repurposing: Primary screen for BT-12 cells (AID 1347101). Further: potency means the concentration at half of the fitted maximal effect; nearly all actives have a fitted effect of over 25% in size. The gist of the method: (§3)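 Cells (500-1,000/well) rested 5 h, then received compounds for 48 h; metabolically active cells were measured by CellTiter-Glo luminescence. Final concentrations spanned up to 46 µM (MIPE, 11-point) or 0.59 nM-46 µM (NPC, 8-point) in primary screens, 11-point in follow-ups.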

A short description of assay [7]: qHTS of pediatric cancer cell lines to identify multiple opportunities for drug repurposing: Primary screen for OHS-50 cells (AID 1347103). Further: potency means the concentration at half of the fitted maximal effect; nearly all actives have a fitted effect of over 40% in size. The essentials:
as §3

A short description of assay [8]: qHTS of pediatric cancer cell lines to identify multiple opportunities for drug repurposing: Primary screen for Rh30 cells (AID 1347107). Further: nearly all actives have a fitted effect of over 75% in size. Further: potency means the concentration at half of the fitted maximal effect. The essentials: as §2
The nature of assay [9]: qHTS of pediatric cancer cell lines to identify multiple opportunities for drug repurposing: Confirmatory screen for A673 cells (AID 1347110).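 Further: potency means the concentration at half of the fitted maximal effect; cells exposed to compound for 48 h before the viability read; nearly all actives have a fitted effect of over 65% in size.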 The gist of the method:
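qHTS titration format: primary MIPE 0.78 nM-46 µM (11 pts), NPC 0.59 nM-46 µM; confirmation 11 pts. 48 h, CTG luminescence.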

Assay [10] is described as follows: qHTS of pediatric cancer cell lines to identify multiple opportunities for drug repurposing: Confirmatory screen for SK-N-MC cells (AID 1347111).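 Further: potency means the concentration at half of the fitted maximal effect; cells exposed to compound for 48 h before the readout; nearly all actives have a fitted effect of over 70% in size.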 The essentials:
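Metabolically active cells were quantified by ATP-dependent luminescence (CellTiter-Glo, 15 min at room temperature) following 48 h treatment. Cells had been plated at 500-1,000 per well and settled for 5 h beforehand.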

A short description of assay [11]: qHTS of pediatric cancer cell lines to identify multiple opportunities for drug repurposing: Confirmatory screen for BT-12 cells (AID 1347112). Further: nearly all actives have a fitted effect of over 55% in size. Further: potency means the concentration at half of the fitted maximal effect. The essentials:
as §2

Assay [12] is described as follows: qHTS of pediatric cancer cell lines to identify multiple opportunities for drug repurposing: Primary screen for SK-N-SH cells (AID 1347098). Further: nearly all actives have a fitted effect of over 65% in size. Further: potency means the concentration at half of the fitted maximal effect. The essentials: as §3
Assay [13] is described as follows: qHTS of pediatric cancer cell lines to identify multiple opportunities for drug repurposing: Primary screen for Rh18 cells (AID 1347102). Further: nearly all actives have a fitted effect of over 65% in size. Further: potency means the concentration at half of the fitted maximal effect. The gist of the method: as §2
The nature of assay [14]: qHTS of pediatric cancer cell lines to identify multiple opportunities for drug repurposing: Primary screen for RD cells (AID 1347104). Further: potency means the concentration at half of the fitted maximal effect; nearly all actives have a fitted effect of over 55% in size. The gist of the method:
as §1

A short description of assay [15]: qHTS of pediatric cancer cell lines to identify multiple opportunities for drug repurposing: Primary screen for MG 63 (6-TG R) cells (AID 1347105). Further: potency means the concentration at half of the fitted maximal effect; nearly all actives have a fitted effect of over 50% in size. The essentials:
as §1

The nature of assay [16]: qHTS of pediatric cancer cell lines to identify multiple opportunities for drug repurposing: Primary screen for Rh41 cells (AID 1347108). Further: potency means the concentration at half of the fitted maximal effect; nearly all actives have a fitted effect of over 70% in size. The gist of the method:
as §1

Assay [17] is described as follows: qHTS of pediatric cancer cell lines to identify multiple opportunities for drug repurposing: Confirmatory screen for NB1643 cells (AID 1347109). Further: nearly all actives have a fitted effect of over 45% in size. Further: potency means the concentration at half of the fitted maximal effect. The essentials:
as §2

The nature of assay [18]: qHTS of pediatric cancer cell lines to identify multiple opportunities for drug repurposing: Confirmatory screen for LAN-5 cells (AID 1347113). Further: nearly all actives have a fitted effect of over 65% in size. Further: potency means the concentration at half of the fitted maximal effect. The gist of the method: as §2
Assay [19] is described as follows: qHTS of pediatric cancer cell lines to identify multiple opportunities for drug repurposing: Primary screen for control Hh wild type fibroblast cells (AID 1347106).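 Further: series mostly up to about 46 µM; a drop in luminescence marks cytotoxicity and a rise apparent proliferation; nearly all actives have a fitted effect of over 55% in size.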 The essentials:
as §2

Records with an inconclusive call do not appear. Calls of active or inactive are those of the source. The call rests on the fitted dose curve; in most records, active means well fitted curve in the direction sought with a large enough effect; inconclusive means small, poorly fitted or top-dose-only effect, or another doubt; inactive means no such curve, though single readings can be large; an effect the other way counts as inactive or inconclusive.

As for `N#Cc1c(NC(=O)c2cccc3ccccc23)sc2c1CCCC2`, the Potency in [1] is 1.09 µM (active); in assay [2] it was 0.332 µM (active); in assay [3], 0.132 µM (active); in [4] it was 4.69 µM (active); in assay [5], 0.148 µM (active); in assay [6], 1.09 µM (active). Also, the Potency in assay [7] was 0.485 µM (active); in assay [9], 0.414 µM (active); in assay [10] it was 0.369 µM (active); in assay [11], 2.33 µM (active). Besides, in assay [8], the Potency entry is “inactive”.
Consider `O=C(Nc1cc2cc[nH]c2cn1)c1ccccc1`, for which the Potency in assay [1] was 7.69 µM (active); in assay [2] it was 13.2 µM (active); in [3], 11.8 µM (active); in assay [12], 19.2 µM (active); in [4] it was 14.8 µM (active); in [5], 14.8 µM (active). In addition, the Potency was 6.85 µM (active) in [6]; 11.8 µM (active) in assay [13]; 14.8 µM (active) in [14]; 14.8 µM (active) in assay [15]; 18.7 µM (active) in assay [16]; 10.4 µM (active) in [17]. Moreover, the Potency in [9] is 1.65 µM (active); in assay [10], 2.61 µM (active); in assay [11] it was 14.7 µM (active); in [18], 14.7 µM (active).
In the case of `Cn1cc(-c2cnn3c(N)c(Br)c([C@H]4CCCNC4)nc23)cn1`, the Potency in assay [1] was 0.685 µM (active); in [2], 0.264 µM (active); in [3], 1.48 µM (active); in assay [12], 17.1 µM (active); in assay [4], 1.32 µM (active); in assay [7] it was 0.385 µM (active). For the same compound, the Potency is 1.05 µM (active) in [14]; 2.35 µM (active) in assay [16]; 1.85 µM (active) in assay [17]; 14.7 µM (active) in assay [9]; 0.827 µM (active) in [10]; 5.85 µM (active) in [18]. Moreover, the Potency result in [8] and in [11] was “inactive” throughout.
On to `CC[C@]12C=CCN3CC[C@@]4(c5cc([C@@]6(C(=O)OC)C[C@H]7C[C@@H](C(C)(F)F)CN(Cc8c6[nH]c6ccccc86)C7)c(OC)cc5N(C)[C@H]4[C@@](O)(C(=O)OC)[C@H]1OC(C)=O)[C@@H]32`, for which the Potency in assay [1] is 0.0273 µM (active); in [2], 0.0118 µM (active); in [3], 0.0083 µM (active); in [4], 0.132 µM (active); in [6], 0.0343 µM (active); in assay [7] it was 0.0193 µM (active). Further, the Potency in assay [14] was 0.0059 µM (active); in [9], 0.522 µM (active); in assay [10], 9.27 µM (active). Moreover, the Potency result in assay [17], in assay [11] and in [18] was “inactive” throughout.
As to `C=CCNc1c(O)cc2c(O)c1C[C@@H](C)C[C@H](OC)[C@@H](O)[C@@H](C)C=C(C)[C@H](OC(N)=O)[C@@H](OC)C=CC=C(C)C(=O)N2`, the Potency in [1] was 0.217 µM (active); in assay [2] it was 1.32 µM (active); in assay [12], 3.04 µM (active); in [4] it was 1.48 µM (active); in assay [5] it was 1.87 µM (active); in assay [13], 0.935 µM (active). The results for the Potency in assay [14] and in [16] were 0.264 µM (active) and 2.35 µM (active), respectively. For the same compound, the Potency result in assay [8] is “inactive”.
For `CNC(=O)c1cccc(-c2ccc3c(N4CCOC[C@H]4C)nc(N4CCOC[C@H]4C)nc3n2)c1`, the Potency in [1] is 0.122 µM (active); in [2], 0.132 µM (active); in [3], 0.833 µM (active); in assay [13] it was 0.332 µM (active); in [14], 0.148 µM (active); in [15], 0.0296 µM (active). Also, the Potency is 0.118 µM (active) in assay [16], 1.47 µM (active) in assay [9], 1.04 µM (active) in assay [10] and 2.33 µM (active) in [18].
On to `NC(=O)N1CCC(CC(=O)N2CCC([C@H]3c4ncc(Br)cc4CCc4cc(Cl)cc(Br)c43)CC2)CC1`, for which the Potency in [1] is 19.3 µM (active); in [2], 13.2 µM (active); in [3], 18.7 µM (active); in assay [4] it was 14.8 µM (active); in assay [5], 7.43 µM (active); in assay [6] it was 21.7 µM (active). For the same compound, the Potency in assay [7] was 8.63 µM (active); in assay [14], 20.9 µM (active); in assay [15], 18.7 µM (active); in assay [16], 5.9 µM (active). Further, in [19], the Potency entry is “inactive”.
On to `CC(C)NC[C@@H](C(=O)N1CCN(c2ncnc3c2[C@H](C)C[C@H]3O)CC1)c1ccc(Cl)cc1`, for which the Potency was 4.32 µM (active) in assay [1]; 0.833 µM (active) in assay [2]; 6.62 µM (active) in assay [3]; 12.1 µM (active) in assay [12]; 3.32 µM (active) in [4]; 2.96 µM (active) in assay [5]. The Potency is 24.3 µM (active) in assay [6]; 5.9 µM (active) in assay [13]; 0.193 µM (active) in assay [7]; 1.18 µM (active) in assay [14]; 3.72 µM (active) in assay [15]; 0.332 µM (active) in assay [16]. Further, the Potency in assay [10] and in assay [18] was 2.93 µM (active) throughout. Besides, the Potency entry in assay [11] is “inactive”.
As for `CCOC(=O)N1CCN([N+]([O-])=NOc2ccc([N+](=O)[O-])cc2C#N)CC1`, the Potency in [1] was 7.69 µM (active); in assay [2], 5.26 µM (active); in [4], 3.72 µM (active); in [5] it was 4.18 µM (active); in assay [6] it was 3.06 µM (active); in [7] it was 3.43 µM (active). Further, the Potency in [14] is 4.69 µM (active); in [17] it was 3.69 µM (active); in assay [9], 2.61 µM (active); in assay [10], 3.29 µM (active); in assay [18], 4.65 µM (active). The Potency result in assay [12] and in assay [8] was “inactive” in each case.
As to `CC(C)c1cnn2c(NCc3ccccc3)cc(NCCCCCCN)nc12`, the Potency in assay [1] is 24.3 µM (active); in assay [2], 20.9 µM (active); in [3], 23.5 µM (active); in assay [4] it was 18.7 µM (active); in assay [5], 18.7 µM (active); in assay [14] it was 18.7 µM (active). Besides, the Potency in assay [15] was 5.9 µM (active); in [16], 7.43 µM (active).
For the compound `COc1ccc(C[C@@H](C)[C@@H](C)Cc2ccc(OC)c(OC)c2)cc1OC`, the Potency in assay [1] was 0.968 µM (active); in assay [2] it was 0.118 µM (active); in [3], 1.05 µM (active); in assay [5], 0.187 µM (active); in assay [7] it was 0.685 µM (active); in assay [10], 10.4 µM (active). Also, the Potency entry in assay [12], in assay [13], in assay [8] and in assay [18] was “inactive” each time.
Regarding `CCc1cnn2c(NCc3ccc[n+]([O-])c3)cc(N3CCCC[C@@H]3CCO)nc12`, the Potency in assay [1] is 0.0385 µM (active); in [2] it was 0.0187 µM (active); in assay [3], 0.0235 µM (active); in assay [12] it was 0.0383 µM (active); in assay [6], 0.0432 µM (active); in assay [7], 0.0343 µM (active). The Potency in assay [14] is 0.0332 µM (active); in assay [16], 0.0743 µM (active). In addition, the Potency result in [8] and in [11] was “inactive” each time.
With `CCCCCCCCc1ccc(CCC(N)(CO)CO)cc1`, the Potency is 21.7 µM (active) in assay [1]; 16.6 µM (active) in assay [2]; 18.7 µM (active) in assay [3]; 34.1 µM (active) in [12]; 18.7 µM (active) in assay [4]; 26.4 µM (active) in [5]. For the same compound, the Potency in [13] was 16.6 µM (active); in assay [7] it was 15.3 µM (active); in assay [14], 8.33 µM (active); in assay [15], 18.7 µM (active); in assay [8] it was 18.7 µM (active); in assay [16], 18.7 µM (active). For the same compound, the Potency result in assay [19] was “inactive”.
